# Screening data (PubChem BioAssay)
# Pf growth 96h = P. falciparum growth inhibition at 96 hours. Potency, µM (highest dose often 28.7 µM), most hits filed as inhibitors. P. falciparum luciferase reporter growth, 96 h. 320,000 tested, 6.9% active. AID 504834
#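 Readout is luminescence from an integrated firefly luciferase in P. falciparum. Red cells, 2% hematocrit and 0.05% parasitemia final, were cultured with compound through two parasite generations (96 hours) at 37 C, 5% CO2.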
# CHX counter = affects cycloheximide protein synthesis inhibition readout, counter-screen. cell reporter, cycloheximide protein synthesis inhibition counterscreen. max response, %. 300,000 tested, 12% active. AID 2314; in the data active = max response mostly above about 13%, no sharp cut-off; inactive = mostly below about 14%; also: read at 38.3 µM for the half of the compounds with a filed dose
# Shiga toxin inh = Shiga toxin inhibition; Vero cells, Shiga toxin protein synthesis inhibition reporter; inhibition, % at 38.7 µM; 290,000 tested, 9.2% active; AID 2315; in the data active = inhibition mostly above about 28%, no sharp cut-off; inactive = mostly below about 43%
# Pf growth 48h = inhibits P. falciparum growth in the first generation, 48 h; P. falciparum luciferase growth in erythrocytes, 48 h; Potency, µM (highest dose often 28.7 µM), most hits filed as inhibitors; 310,000 tested, 5.9% active
#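 Parasite viability was followed by luminescence of a genomically integrated firefly luciferase. Cultures held 0.1% parasitemia at 2% hematocrit (final), incubated under 5% CO2 at 37 C.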
# Sm TGR inh = inhibitors of Schistosoma mansoni thioredoxin glutathione reductase | purified TGR, DTNB reduction, TNB absorbance 405 nm | 360,000 tested, 3% active | Q962Y6 | AID 485364 | Potency, µM (top dose mostly 114 µM), hits mostly inhibitors; also: nearly all actives have a fitted effect of over 60% in size
#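 First, TGR (20 nM dispensed) and NADPH were mixed with compound. Second, a 15 min room-temperature incubation followed. Third, further NADPH and then DTNB were added to start the reaction. Finally, TNB absorbance was monitored kinetically.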
# NS1 function inh = blocks influenza NS1 protein function | Potency, µM (titrated, usually from 46.1 µM) | 270,000 tested, 0.4% active | AID 2326; calls by dose curve; also: actives are rising curves; nearly all actives have a fitted effect of over 50% in size
#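 Growth recovery, yeast-based: influenza A NS1 expressed in S. cerevisiae causes slow growth, and suppressors are detected by OD600. The parent strain without NS1 is used as positive control.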
# Numbers stand for hits; n = inactive; u = inconclusive; x = no result given; + = active, no number; [ ] = another dose, or the depositor's remark. An excerpt weighted towards active compounds, which were near 21% of everything screened. Unless noted, calls follow the shape of the dose curve; as a rule, active = well fitted curve in the direction sought with a large enough effect; inconclusive = small, poorly fitted or top-dose-only effect, or another doubt; inactive = no such curve, though single readings can be large; an effect the other way counts as inactive or inconclusive.
SMILES,Pf growth 96h,CHX counter,Shiga toxin inh,Pf growth 48h,Sm TGR inh,NS1 function inh
Cc1csc(NC(=O)C2COc3ccccc3O2)n1 (centres undefined),x,13.4,n,n,n,n
CCCN1C(=O)S/C(=C\c2ccc(N3CCOCC3)cc2C)C1=O,n,33.9,63.7,n,n,5.01µM
Cc1ccc(C2CC(=O)NC(SCC(=O)Nc3nccs3)=C2C#N)cc1 (centres undefined),n,n,n,n,n,n
Cn1c(CNC(=O)c2ccccc2F)cc2ccccc21,n,16,n,n,n,n
Cc1cccc(Nc2ccc(S(=O)(=O)N3CCOCC3)cc2[N+](=O)[O-])c1,u,x,x,n,n,x
CN(C)N=C1c2cc(S(=O)(=O)N(C)C)ccc2-c2ccc(S(=O)(=O)N(C)C)cc21,12µM,n,n,13µM,n,n
CC1CCc2c(sc(NC(=O)COC(=O)c3ccc(O)cc3)c2C#N)C1 (centres undefined),n,n,n,n,n,x
c1cc2c(c(NC3=NCCN3)c1)CCCC2,10.7µM,x,x,u,x,n
O=C(Cn1cnc2nc3c(cc2c1=O)CCCC3)N1CCN(c2ccccc2)CC1,x,x,x,x,n,x
CCCCN(CCCNC(=O)c1c(C)oc2nc[nH]c(=O)c12)Cc1ccccc1,x,x,x,x,n,x
COc1ccccc1NC(=O)CSc1nc(-c2ccccc2F)nc2cc(=O)[nH]n12,x,x,x,x,n,x
Cc1ccc(-c2csc3nc(CN(C)Cc4ccccc4)[nH]c(=O)c23)cc1,4.1µM,n,n,12µM,n,x
Cc1ccc(C)c(NC(=O)CN(C)S(=O)(=O)c2ccc3c(c2)CCC(=O)N3)c1,x,x,x,x,n,x
CCn1nnnc1SCC(=O)Nc1ccc(F)cc1,n,n,n,n,n,n
N#CC1=C(N)NC(SCC(=O)Nc2ccccc2)=C(C#N)C12CCCCC2,13µM,n,n,u,n,n
Cc1nc2ccc(S(=O)(=O)NC(CC(C)C)C(=O)NCc3ccc(Cl)cc3)cc2s1 (centres undefined),x,x,x,x,n,x
COc1cc(Nc2ncc3c(n2)CCN(Cc2cccc(C)c2)C3)cc(OC)c1,x,x,x,x,n,x
CN(CCCNC(=O)CCC(=O)N1CCOc2ccccc21)Cc1ccccc1,n,n,n,n,n,n
COc1ccc2oc(=O)c(-c3nc(C)cs3)cc2c1,n,32,45,n,n,n
Cc1ccc(C2/C(=C(\O)c3c(C)nc4ccccn34)C(=O)C(=O)N2CCN(C)C)o1 (centres undefined),n,n,n,n,32µM,n
FC(F)(F)c1ccccc1NC(=S)NN=C1CCCCCC1,u,33,n,u,n,n
CC(=O)c1sc(NC(=O)COc2ccccc2)nc1C,n,15.3,57.4,n,n,n
O=C(CSc1ccccc1)Nc1ccc(-c2nc3ccccc3[nH]2)cc1,n,n,n,u,n,n
CCOc1ccc(-n2c(=O)c3sccc3n(CC(=O)NC3CCCCC3)c2=O)cc1,n,n,n,n,n,n
Cc1nc(C)c(-c2csc(Nc3cccc(O)c3)n2)s1,u,45,35,n,n,n
SMILES,Pf growth 96h,CHX counter,Shiga toxin inh,Pf growth 48h,Sm TGR inh,NS1 function inh
CCn1c(NCc2ccc3c(c2)OCO3)nc2ccccc21,u,22.0,n,n,n,n
CCOC(=O)c1ccc(OS(=O)(=O)c2ccccc2)c(OC)c1,n,50,+,n,n,n
NS(=O)(=O)c1ccc(CNC(=O)C(c2ccccc2)c2ccccc2)cc1,n,n,n,n,n,n
CCOC(=O)Cc1csc(NC(=S)NC(=O)c2ccc(C)cc2)n1,3.7µM,n,n,2.9µM,n,n
CCOc1cc(-c2sc(Nc3ccccc3)n[n+]2-c2ccc(F)cc2)ccc1OC,u,n,n,n,n,n
O=C(Cc1ccccc1F)Nc1ccc2c(c1)CCC2,n,n,73,n,n,n
CCCCOc1cccc(C(=O)N(Cc2ccc(Cl)cc2)C2CCS(=O)(=O)C2)c1 (centres undefined),x,x,x,x,n,x
O=C(NCC(=O)N(CCN1CCOCC1)C(C(=O)NC1CCCC1)c1ccccc1)c1cccs1 (centres undefined),u,n,n,n,n,n
C=CCn1c(SCC(=O)NC23CC4CC(CC(C4)C2)C3)nc2cc(C(=O)O)ccc2c1=O,4.7µM,n,n,2.9µM,n,x
O=C(Cn1ncn2c(cc3sccc32)c1=O)NCCc1ccccc1,x,x,x,x,n,x
COC(=O)c1cc(NS(=O)(=O)c2cc(Br)cc3c2N(C(C)=O)CC3)cc(C(=O)OC)c1,x,x,x,x,n,x
CCCOc1ccc(-c2c(=O)n(O)c3ccccc3[n+]2[O-])cc1,n,29,x,n,n,n
Cc1ccc(S(=O)(=O)N2CCN(C(=O)C(F)(F)F)C2c2ccc(N(C)C)cc2)cc1 (centres undefined),13µM,n,n,n,n,n
CCS(=O)(=O)N1CCC(C(=O)NCc2cc(OC)ccc2OC)CC1,x,n,n,n,n,n
COc1ccc(CNC(=S)Nc2ccc(-c3ccccc3)cc2)cc1,u,n,n,u,n,x
COc1ccc(OCC(=O)N2CCN(c3nnc(-c4ccc(C)cc4)c4ccccc34)CC2)cc1,u,n,n,u,n,n
CC1CCC2(CC1)NC(=O)N(NC(=O)c1ccc(OC(C)C)cc1)C2=O (centres undefined),n,x,x,n,n,x
O=C(COc1ccccc1N1C(=O)c2ccccc2C1=O)c1ccc(Cl)cc1,n,20.4,33.6,u,n,n
COc1ccc(NC(=O)CN(C)C(=O)c2ccc(-c3cccc(C(F)(F)F)c3)o2)cc1,0.37µM,n,n,u,n,n
CCOC(=O)c1sc(N/N=C/c2ccc(N(C)C)cc2)nc1C,u,n,n,n,n,n
O=C(N/N=C/c1ccc(Br)s1)c1ccccc1[N+](=O)[O-],n,n,n,n,n,n
Cc1cc(CNC(=O)Nc2ccc3c(c2)OCO3)nn1C,x,27,61,n,n,n
CC1CCc2c(sc(NC(=O)C3CCCO3)c2C#N)C1 (centres undefined),n,37.3,106.6,n,n,x
O=C(C1=C[C@@H](c2ccc(Br)cc2)C[C@@H](OCc2ccc(CO)cc2)O1)N1CCN(Cc2ccc3c(c2)OCO3)CC1,15µM,n,n,u,n,n
CCOc1cccc(CN2CCCC(N3CCc4ccccc4C3)C2)c1O (centres undefined),n,n,n,1.7µM,u,n
SMILES,Pf growth 96h,CHX counter,Shiga toxin inh,Pf growth 48h,Sm TGR inh,NS1 function inh
O=C(Nc1ccccc1)Nc1cccc2nsnc12,n,34,n,n,n,n
O=C(COC(=O)C1=COCCO1)Nc1cccc(Oc2ccccc2)c1,n,n,n,x,n,n
Cc1[nH][nH]c(=O)c1C(c1ccc(-c2ccccc2C(=O)O)o1)c1c(C)[nH][nH]c1=O,n,n,n,n,u,x
Oc1ccc(CNc2ccccc2)c2cccnc12,n,n,n,u,0.25µM,n
Cc1ccc2nc(SCC(=O)c3ccc(O)cc3O)[nH]c2c1,u,46,49,n,n,n
COc1cccc(-c2nc(CS(=O)(=O)CC(=O)NCCc3ccc(Cl)cc3)c(C)o2)c1,x,x,x,x,n,x
